ATXN2 expr inh – Primary qHTS for Inhibitors of ATXN expression; HEK-293 ATXN2-luciferase reporter, luminescence, 24 h; AID 1745845, 2022; actives 0.72% (n = 360,000); Potency, µM (series often up to 57 µM), for the others: top-dose activity change, negative = inhibition, hits mostly inhibitors; note: potency is the fitted concentration of half-maximal effect; % is set by controls: 0 for no effect and ±100 for the full control effect; nearly all actives have a fitted effect of over 55% in size
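qHTS (up to 57 uM final) was run with 24 h compound exposure of reporter cells at 37 °C. Each well was multiplexed: SteadyGlo luminescence measured ATXN2-luciferase expression after a fluorogenic Gly-Phe-AFC viability readout (25 uM final).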
D3 antag – qHTS of D3 Dopamine Receptor Antagonist: qHTS | D(3) dopamine receptor (Homo sapiens), P35462 | D3R cells, DiscoveRx beta-arrestin luminescence, antagonist mode; hits give low values | max response, negative = inhibition, % | actives 2.5% (n = 360,000) | AID 652054, 2013; in the data active = max response below about -50%; inconclusive = no clear call, values can overlap the other calls; note: % is set by controls: 0 for no effect and ±100 for the full control effect
Target sequence (P35462 whole entry, looked up): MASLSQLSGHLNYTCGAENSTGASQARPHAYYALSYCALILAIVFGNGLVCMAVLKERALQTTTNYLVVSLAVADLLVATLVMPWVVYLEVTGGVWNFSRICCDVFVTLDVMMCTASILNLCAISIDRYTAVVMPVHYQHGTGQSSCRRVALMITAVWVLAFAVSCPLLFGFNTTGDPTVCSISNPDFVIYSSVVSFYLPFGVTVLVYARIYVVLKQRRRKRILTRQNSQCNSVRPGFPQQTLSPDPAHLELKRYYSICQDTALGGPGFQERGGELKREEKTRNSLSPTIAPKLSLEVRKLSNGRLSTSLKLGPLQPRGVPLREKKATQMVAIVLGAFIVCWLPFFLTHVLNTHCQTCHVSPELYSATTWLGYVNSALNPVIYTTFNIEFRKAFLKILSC
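Cells expressing the human receptor were seeded at 1500 cells/well, incubated overnight at 37 degrees C in 5% CO2, then exposed to library compounds with dopamine controls for 90 minutes at 37 degrees C before luminescent detection.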
Integrin act MD – qHTS for Activators of Integrin-Mediated Alleviation for Muscular Dystrophy; AID 624291, 2012; Potency, µM (series often up to 38.3 µM), for inactives: at the top dose activation, hits mostly activators; alpha7betagal myoblasts, beta-gal FDG fluorescence, 48 h; actives 0.064% (n = 350,000);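 note: potency is the fitted concentration of half-maximal effect; 100% = response of the positive control SU9516; nearly all actives have a fitted effect of over 60% in size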
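Alpha7betagal+/- myoblasts (passage 13) were plated 16-24 hr, then exposed to compounds (1:260 dilution of DMSO stock) for 48 hours at 37C. After MPER lysis, β-galactosidase reporter activity was read as FDG fluorescence (ex 480/em 540) after 30 minutes.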
ATXN viability – Viability Counterscreen for Primary qHTS for Inhibitors of ATXN expression; Potency, µM (highest dose often 56.7 µM), usual class: cytotoxic; AID 651635, 2014; actives 0.49% (n = 400,000); S2 cells (HEK-293 line with an ATXN2-luciferase reporter) viability, CellTiter-Fluor protease fluorescence, 24 h; note: potency is the fitted concentration of half-maximal effect; nearly all actives have a fitted effect of over 40% in size
D3 ag – qHTS of D3 Dopamine Receptor Agonist: qHTS | D(3) dopamine receptor (Homo sapiens), P35462 | D3R DiscoveRx beta-arrestin cells, luminescence, 90 min | max activation, % | actives 0.58% (n = 410,000) | AID 652048, 2013; in the data active = max activation above about 30%; note: 0% is about no effect
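Agonist-mode cell screen: cells plated at 1500/well and incubated overnight at 37 °C, then exposed to library compounds for 90 min at 37 °C. Detection reagent was added for 30–60 min at room temperature, and luminescence was read.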
IL1B secr inh – qHTS for Inhibitors of Inflammasome Signaling: IL-1-beta AlphaLISA Primary Screen | THP-1 LPS/ATP IL-1B secretion, AlphaLISA, 16 h; hits give low values | activity change, % at 57.5 µM | actives 4.7% (n = 360,000) | AID 743279, 2014; in the data active = activity change below about -50%; inconclusive = mostly about -30% to -49%; note: % is set by controls: 0 for no effect and ±100 for the full control effect
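THP-1 cells pretreated 1 hr with compounds (up to 57.5 uM final), then stimulated with LPS (250 ng/mL final) plus ATP (1.25 mM final); secreted IL-1B measured by AlphaLISA after 16 hr, decreased signal indicating inhibition.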
The depositor's hits bear a star; i = inactive; ? = inconclusive; . = not tested or not shown. This is a sample that favours compounds with a hit; in the whole collection about 7% have one here. Unless noted, calls come from the whole dose curve; as a rule, active = well fitted curve in the direction sought with a large enough effect; inconclusive = small, poorly fitted or top-dose-only effect, or another doubt; inactive = no such curve, though single readings can be large; an effect the other way counts as inactive or inconclusive.

SMILES | ATXN2 expr inh | D3 antag | Integrin act MD | ATXN viability | D3 ag | IL1B secr inh
CCCNC(=O)C1(C)CCN(Cc2cccc(OC(=O)c3ccccc3)c2)C1 (centres undefined) | 2% | -79* | . | i | -16 | -23
CCN(C(=O)c1ccncc1)c1c(N)n(Cc2ccccc2)c(=O)[nH]c1=O | 0% | -6 | 34% | i | 2 | 7
CC(=O)OCCN(C)c1cc(SC(C)C)c2nonc2c1[N+](=O)[O-] | -26% | -2 | -18% | ? | 2 | -68*
Cc1ccc(-c2nn(-c3ccccc3)cc2/C=N/NS(=O)(=O)c2ccccc2)cc1 | 60% | -54* | 12% | i | -10 | -21
Cc1ccc(-c2cc(C(=O)N3CCN(c4ccccc4O)CC3)c3ccccc3n2)o1 | -13% | 56 | 43% | i | 22 | ?
COc1cccc(C(=O)N2CCN(C(=O)c3cccc4ccccc34)CC2)c1OC | -4% | -6 | 23% | i | 6 | 2
CCCN(CCC)C(=O)Cn1c(=O)n(-c2ccc(C)c(C)c2)c(=O)c2c3c(sc21)CCCCC3 | 7% | . | . | i | 7 | .
CC(C)(C)[C@H]1C=C(C(=O)N2CCN(Cc3ccc4c(c3)OCO4)CC2)O[C@@H](OCc2ccc(CO)cc2)C1 | -38% | 0 | 6% | ? | -20 | -61*
COC(=O)c1cc(C(=O)N2CCN(c3ccccc3OC)CC2)cc([N+](=O)[O-])c1 | 5% | -14 | -14% | i | 7 | -19
N=c1c(S(=O)(=O)c2ccccc2)cc2c(=O)n3ccccc3nc2n1Cc1ccco1 | -21% | ? | -23% | i | -3 | -79*
Cc1ccccc1CC(=O)c1ccc(O)c(C)c1O | -17% | 13 | -23% | i | -1 | -55*
CCOc1ccccc1NC(=O)c1cc(=O)[nH]c2ccc(S(=O)(=O)N3CCOCC3)cc12 | 1% | -11 | -18% | i | -2 | -20
COc1ccccc1/C=C/CN1CCCCC1 | 1% | ? | 0% | i | -9 | -1
CC(C)CNC(=O)c1cccc(NC(=O)COc2ccc([N+](=O)[O-])cc2)c1 | -17% | 5 | -45% | i | -5 | -8
CCn1cc(Br)c(C(=O)Nc2sc3c(c2C(N)=O)CCCC3)n1 | 2% | -5 | 14% | i | -1 | i
COC(=O)c1c(NC(=O)COc2ccc(Cl)cc2)sc2c1CC(C)(C)NC2(C)C | -25% | 7 | -46% | i | 0 | -97*
c1nnn(C23CC4CC(CC(C4)C2)C3)n1 | 2% | 21 | 10% | i | 11 | 0
CC(C)Cn1c(N)c(C(=O)COC(=O)/C=C/c2cccs2)c(=O)n(C)c1=O | ? | 1 | -48% | ? | 33* | -4
CC(=O)N1CCc2c(sc(NC(=O)c3ccc([N+](=O)[O-])o3)c2C#N)C1 | -16% | -59* | -23% | ? | -12 | ?
C[C@@H](c1ccccc1)N1C[C@H](COCc2ccccc2)Oc2cc(N3CC[C@@H](N(C)C)C3)ccc2S1(=O)=O | 28µM* | -12 | . | 22µM* | -9 | 69
CCC(=O)N1c2ccccc2NC2=C(C(=O)CCC2)C1c1ccc(N(C)C)cc1 (centres undefined) | 12% | 10 | 13% | i | -3 | 11
O=C(NCCc1ccccc1Cl)C1CCC(=O)N(Cc2ccc(Cl)cc2)C1 (centres undefined) | 0% | -9 | -7% | i | 1 | i
C=CCc1ccccc1OCC(O)CN1CCN(c2ccc(C)cc2)CC1 (centres undefined) | ? | -59* | -25% | i | -30 | ?
CN(Cc1ccccc1)C(=O)c1ccc(Nc2nc(C(N)COCc3ccccc3)cs2)nc1 (centres undefined) | ? | 0 | . | ? | 4 | ?
CC(=O)c1ccc(NC(=O)c2noc3c2CCC3)cc1 | 4µM* | 14 | -9% | i | 3 | -1
COc1cccc(O)c1CN1CCC(C(=O)Nc2ccc(Oc3cccnc3)cc2)CC1 | -21% | 1 | -43% | i | 3 | 5
